Screens (PubChem)
Rows were chosen to be rich in hits. Some 4% of all compounds tested hit in one or more screens of this group.
Glioma ERSR ind: induces the endoplasmic reticulum stress response in human glioma cells; U87-MG GRP78 promoter luciferase reporter, 16 h; actives 0.02% (n = 420,000); Potency, µM, hits mostly activators; AID 602332; active = well fitted activation curve with a large enough effect; inconclusive = small, poorly fitted or top-dose-only effect; inactive = no such curve, though single readings can be large or run the other way; also: series mostly up to about 76 µM; nearly all actives have a fitted effect of over 35% in size
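Stably transfected U87-MG glioma cells carrying a GRP78-based luciferase sensor; 16 h compound incubation. Luminescence end-point read 10 min after Bright-Glo addition at room temperature.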
D1 potentiator: enhances dopamine response at the human D1 receptor. HEK293 TREx D1 cells, calcium flux, dopamine EC20 potentiation. potentiation, % at 10 µM. actives 0.036% (n = 360,000); in the data active = potentiation above about 30%
Target sequence (P21728 whole entry, looked up): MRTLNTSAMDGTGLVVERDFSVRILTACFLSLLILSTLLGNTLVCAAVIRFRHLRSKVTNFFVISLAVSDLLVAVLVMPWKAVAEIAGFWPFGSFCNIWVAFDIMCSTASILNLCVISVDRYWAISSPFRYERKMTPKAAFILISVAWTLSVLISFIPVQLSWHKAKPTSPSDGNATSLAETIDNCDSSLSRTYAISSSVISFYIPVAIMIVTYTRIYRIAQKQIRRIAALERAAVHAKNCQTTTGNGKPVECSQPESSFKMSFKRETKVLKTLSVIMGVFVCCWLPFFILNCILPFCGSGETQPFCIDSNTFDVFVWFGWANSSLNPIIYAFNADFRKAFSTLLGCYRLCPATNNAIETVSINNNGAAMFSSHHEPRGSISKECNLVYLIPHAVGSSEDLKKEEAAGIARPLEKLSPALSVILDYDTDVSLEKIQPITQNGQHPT
TRHR agonist: TRH receptor (human) agonism | P34981 | TRHR cells, calcium flux fluo-8, FDSS agonist mode | activation, % at 2 µM | actives 0.18% (n = 360,000)
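Fluo-8-loaded TRHR cells; 10 s baseline, compound added, kinetic Ca2+ fluorescence read 1/s, agonist mode.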
TRHR PAM: allosterically enhances the human TRH receptor; TRHR cells, fluo-8 calcium fluorescence, EC20 TRH enhancement; P34981; actives 0.66% (n = 360,000); enhancement, % at 2 µM; in the data active = enhancement above about 30%
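TRHR-expressing cells loaded with fluo-8 calcium dye were read kinetically (ex 480/em 530) during compound addition, then stimulated with an EC20 of TRH (10 nM final). Enhancement of the Gq-mediated intracellular calcium response was scored.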
D1 agonist: human D1 receptor agonism; actives 1% (n = 360,000); HEK293 T-REx D1 cells, calcium flux, agonist mode; P21728; activation, % at 2 µM; AID 504660
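Tetracycline-induced HEK293 TREx D1 cells, force-coupled to calcium signalling, were dye-loaded with a no-wash calcium kit. Compound was pin-added after a 10 s baseline. Fluorescence was read kinetically at 1 cycle/s for 180 s, with calcium rises flagged as agonism.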
D1 antagonist: human D1 dopamine receptor antagonism; P21728; actives 3.2% (n = 360,000); AID 504652; activity change, negative = inhibition, % at 10 µM; HEK293 TREx D1 cells, calcium flux, dopamine EC80; active compounds read low; in the data active = activity change below about -30%
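Tetracycline-induced HEK293 T-REx cells with force-coupled D1 receptor were loaded with a no-wash calcium dye. Compound was added after a 10 s baseline and read kinetically for 180 s; EC80 dopamine was then added and calcium flux followed another 180 s.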
A number is an active result; – = inactive; ? = inconclusive; · = no result shown; ! = not active in a repeat. Rule as the data show it, unless noted: active = activation above about 30%; inactive = the rest.

SMILES | Glioma ERSR ind | D1 potentiator | TRHR agonist | TRHR PAM | D1 agonist | D1 antagonist
CCCCNC(=O)N1CCC(CCC(=O)N(C)Cc2ccccc2)CC1 | – | – | – | – | – | –
O=c1c2c3c(sc2nc(NCCOCCO)n1Cc1ccco1)CCCCC3 | – | – | – | – | – | –
CC(C)(C)NC(=O)CCc1nnc(Cc2c[nH]c3ccccc23)o1 | – | – | – | – | – | -50.6
COc1ccc(C(=O)NC(=S)Nc2cccc(S(=O)(=O)N3CCOCC3)c2)cc1 | – | – | – | – | – | –
COc1ccc(S(=O)(=O)N2CCNCC2)cc1OC | – | – | – | – | – | –
CC(C)c1ccc(OCC(O)CNC(C)c2ccccc2)cc1 (stereo unspecified) | – | – | – | – | – | –
CCOc1ccc(-c2cc(CCCC(=O)NCCc3ccc(Cl)cc3)no2)cc1 | – | – | – | – | – | –
NC(=O)C1CCCN1C(=O)C(Cc1cnc[nH]1)NC(=O)C1CCC(=O)N1 (stereo unspecified) | – | · | · | · | · | ·
Cn1ccc(C(=O)Nc2ccc(Br)cc2Br)n1 | – | – | – | – | – | -43
CCOC(=O)N1CCN(c2ccc(C(C)=O)cc2F)CC1 | – | – | – | – | – | –
Cc1occc1-c1nnc(SCC(=O)Nc2nc(C(C)(C)C)cs2)o1 | – | – | – | – | 31.5 | ·
CC(C)CN(C(=O)COC(=O)CCC(=O)c1ccc(Cl)cc1)c1c(N)n(Cc2ccccc2)c(=O)[nH]c1=O | – | – | – | – | – | –
Cc1cc(C(F)(F)F)nn1Cc1n[nH]c(=S)n1-c1ccc(Cl)cc1 | – | – | – | – | – | –
COc1ccccc1C(=O)N(Cc1nc(-c2cccc(C)c2)no1)C(C)C | – | – | – | – | – | –
Cc1ccc2c(c1)N(CC(=O)O)C(=O)CO2 | – | – | – | – | – | -30
O=C(c1nc2ccccn2c1CNCCCn1ncc2ccccc21)N1CCOCC1 | – | – | – | – | – | -42
CSc1nc(-c2ccco2)cc(C(F)(F)F)c1C#N | – | – | – | – | – | –
Cc1cc(C)n(-c2cccc(C(=O)NCC3Cc4cccc(-c5cccnc5)c4O3)c2)n1 (stereo unspecified) | – | · | · | · | · | ·
Cc1ccc(OCC(=O)NCCN2CCCC2)cc1 | – | – | – | – | – | –
COCCNC(=O)CSc1nc2ccccc2c(=O)n1CCC(=O)N1CCN(c2ccccc2)CC1 | – | – | – | – | – | –
CO | – | · | · | · | · | ·
O=Cc1ccccc1-n1cccn1 | – | – | – | – | – | -33
C=CCn1c(CNC(=O)c2cccs2)nnc1SCc1ccc(Cl)cc1Cl | – | – | – | – | 60 | –
CCc1ccc(N2CN(CCc3ccccc3)CNC2=S)cc1 | – | – | – | – | – | –
CCn1c(CNc2ccc(F)cc2)nnc1SCC(=O)Nc1ccc(OC)cc1 | – | – | – | – | – | –
SMILES | Glioma ERSR ind | D1 potentiator | TRHR agonist | TRHR PAM | D1 agonist | D1 antagonist
Cc1[nH]c2ccccc2c1/C=N/Nc1ccc([N+](=O)[O-])cc1 | – | – | 37.6 | – | 124.8 | –
COc1ccccc1/C=C/CN1CCC(n2nccc2NC(=O)CCc2ccccc2)CC1 | – | – | – | – | 31.1 | –
CCC(=O)c1ccc(OCC(O)CNCCc2ccc(Cl)cc2)cc1 (stereo unspecified) | – | – | – | – | 62 | –
N=c1n(CCN2CCCCC2)c2ccccc2n1CC(O)c1ccc(Cl)c(Cl)c1 (stereo unspecified) | – | – | – | – | 65.0 | –
Clc1ccc(OCc2nnc(SCc3nnc(-c4ccccc4)o3)o2)c(Cl)c1 | – | – | – | – | 35 | –
COc1cccc(-c2cncnc2NC2CCNCC2)c1 | – | · | · | · | · | ·
COC(=O)c1sccc1NC(=O)C1CC1 | – | – | – | – | – | -76
Cc1ccccc1C(=O)Nc1cc(NC(=O)c2ccccc2C)cc(C(=O)O)c1 | – | – | – | – | – | -38.5
Cc1cc(C(=O)COC(=O)c2ccc(O)cc2)c(C)n1CCc1ccc(F)cc1 | – | – | – | 33.3 | – | –
CCS(=O)(=O)N1CCC(C(=O)NCc2ccccc2OC)CC1 | – | – | – | – | – | -43
CC(C)OC(=O)C[C@H](NC(=O)OC(C)(C)C)c1ccccc1 | – | · | · | · | · | ·
Cc1ncc2c(c1CNC(=O)c1ccc3c(c1)OCO3)CCN(C(=O)c1cnsn1)C2 | – | · | · | · | · | ·
CC(C(=O)Nc1ccc2c(c1)OCO2)c1ccc([N+](=O)[O-])cc1 (stereo unspecified) | – | – | – | – | 112.4 | –
COc1ccc(-c2nn(C)c3sc(C(=O)N4CCN(c5ccccc5F)CC4)cc23)cc1OC | – | – | – | – | – | –
Cc1cccc(CSc2nc3c(c(-c4cccs4)c2C#N)CN(C)CC3)c1 | – | – | – | – | – | -37.7
Cc1ccc(C)c(NC(=O)c2nnn(CC(=O)Nc3cccc(C)c3C)c2N)c1 | – | – | – | – | – | –
N#Cc1ccsc1NC(=O)c1ccc(Cl)c([N+](=O)[O-])c1 | – | – | – | – | 39 | -38
COc1ccc(CN2C(=O)C(C)Oc3ccccc32)cc1 (stereo unspecified) | – | – | – | – | – | -35
CC(=O)NC(c1cccc(F)c1)c1nc(-c2cccs2)cs1 (stereo unspecified) | – | · | · | · | · | ·
Cc1ccc(NC(=S)NC(=O)Cc2ccccc2)c(O)c1 | – | – | – | – | 33.2 | –
CN1CCN(c2ccc(-c3nc(-c4ccccc4)no3)cc2[N+](=O)[O-])CC1 | – | – | – | – | – | -37.5
CN(Cc1ccccc1)C(=O)c1nc2ccccn2c1CN1CCc2sccc2C1 | – | – | – | – | – | -33
CC(=O)C(=O)O | – | · | · | · | · | ·
COc1ccc(C)cc1NC(=O)C(OC(=O)CNC(=O)c1ccccc1)c1ccccc1 (stereo unspecified) | · | – | – | – | – | –
Cc1cc(C(=O)Cn2nnc3ccccc3c2=O)c(C)n1Cc1cccs1 | – | – | – | 32 | – | –
SMILES | Glioma ERSR ind | D1 potentiator | TRHR agonist | TRHR PAM | D1 agonist | D1 antagonist
CS(=O)(=O)Nc1ccc(C(=O)Nc2ccc3ccccc3c2)cc1 | – | – | – | – | – | -38
Cc1cc(C(=O)CN2C(=O)c3ccccc3C2=O)c(C)n1Cc1cccs1 | – | – | – | – | – | –
Cc1ccc(S(=O)(=O)N(C)c2ccc3sc(C)nc3c2)cc1 | – | – | – | 37.9 | – | –
CCOc1ccc(Cn2c(CNS(=O)(=O)c3cccc(Cl)c3)nc3cccnc32)cc1 | – | – | – | – | – | -80.0
Cc1ccc(OCC(=O)Oc2cccc(C)c2C)cc1 | – | – | – | – | – | –
O=C(CN(CCc1c[nH]c2ccccc12)S(=O)(=O)c1ccccc1)N1CCCCCC1 | – | · | · | · | · | ·
